We go through five molecules from PubChem BioAssay AID1159580 (chemical genetic matrix, 2015).

The campaign covered roughly 5,500 compounds. About 2,000 (36%) were called active. Another 18% or so got no clear call; they are omitted. Some of the results follow. Values without a mark were called inactive. No stated cut-off is given here; in the data, active means normalized growth mostly below about 0.91 (no sharp cut-off); inconclusive means no clear call, values can overlap the other calls; inactive means mostly above about 0.92.

The nature of this test: chemical genetic growth profiling, strain panel (AID 1159580).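 Further: tested at 20 µM; growth read once vehicle control cultures reached saturation at 30 °C; 1 = growth at the plate median or of vehicle wells; lower values mean less growth of the strain.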 Conditions: growth OD.
Setting [1] is: S. cerevisiae deletion strains, locus YAL040C, strain CLN3, active compounds read low.
Setting [2] is: S. cerevisiae deletion strains, locus YDR363W, strain ESC2, active compounds read low.
Setting [3] is: S. cerevisiae deletion strains, locus YER002W, strain NOP16, active compounds read low.
Setting [4] is: S. cerevisiae deletion strains, locus YMR307W, strain GAS1, active compounds read low.
Setting [5] is: S. cerevisiae deletion strains, locus YNL153C, strain GIM3, active compounds read low.
Setting [6] is: S. cerevisiae deletion strains, locus YNL175C, strain NOP13, active compounds read low.
[7] abbreviates: S. cerevisiae deletion strains, locus YNL197C, strain WHI3, active compounds read low.
[8] abbreviates: S. cerevisiae deletion strains, locus YNL224C, strain SQS1, active compounds read low.
Where [9] appears, read: S. cerevisiae deletion strains, locus YOR083W, strain WHI5 (second series), active compounds read low.
Where [10] appears, read: S. cerevisiae deletion strains, locus YPL055C, strain LGE1, active compounds read low.
Setting [11] is: S. cerevisiae deletion strains, locus YPL241C, strain CIN2, active compounds read low.
[12] abbreviates: S. cerevisiae deletion strains, locus YAL013W, strain DEP1, active compounds read low.
Setting [13] is: S. cerevisiae deletion strains, locus YBR229C, strain ROT2, active compounds read low.
The mark [14] stands for this setting: S. cerevisiae deletion strains, locus YDL101C, strain DUN1, active compounds read low.
Where [15] appears, read: S. cerevisiae deletion strains, locus YDL134C, strain PPH21, active compounds read low.
The mark [16] stands for this setting: S. cerevisiae deletion strains, locus YDR150W, strain NUM1, active compounds read low.
The mark [17] stands for this setting: S. cerevisiae deletion strains, locus YEL061C, strain CIN8, active compounds read low.
[18] abbreviates: S. cerevisiae deletion strains, locus YGR078C, strain PAC10, active compounds read low.
Setting [19] is: S. cerevisiae deletion strains, locus YHR030C, strain SLT2, active compounds read low.
Where [20] appears, read: S. cerevisiae deletion strains, locus YHR087W, strain rtc3, active compounds read low.
Where [21] appears, read: S. cerevisiae deletion strains, locus YJL187C, strain SWE1, active compounds read low.
[22] abbreviates: S. cerevisiae deletion strains, locus YJR043C, strain POL32, active compounds read low.
The mark [23] stands for this setting: S. cerevisiae deletion strains, locus YJR075W, strain HOC1, active compounds read low.
The mark [24] stands for this setting: S. cerevisiae deletion strains, locus YLR039C, strain RIC1, active compounds read low.
Where [25] appears, read: S. cerevisiae deletion strains, locus YLR058C, strain SHM2 (second series), active compounds read low.
The mark [26] stands for this setting: S. cerevisiae deletion strains, locus YLR085C, strain ARP6, active compounds read low.
[27] abbreviates: S. cerevisiae deletion strains, locus YLR262C, strain YPT6, active compounds read low.
Setting [28] is: S. cerevisiae deletion strains, locus YML094W, strain GIM5, active compounds read low.
Where [29] appears, read: S. cerevisiae deletion strains, locus YMR219W, strain ESC1, active compounds read low.
[30] abbreviates: S. cerevisiae deletion strains, locus YMR263W, strain SAP30, active compounds read low.
Where [31] appears, read: S. cerevisiae deletion strains, locus YNL128W, strain TEP1, active compounds read low.
[32] abbreviates: S. cerevisiae deletion strains, locus YNL298W, strain CLA4 (second series), active compounds read low.
Setting [33] is: S. cerevisiae deletion strains, locus YNL322C, strain KRE1, active compounds read low.
Setting [34] is: S. cerevisiae deletion strains, locus YNR030W, strain Alg12, active compounds read low.
Where [35] appears, read: S. cerevisiae deletion strains, locus YOL006C, strain TOP1, active compounds read low.
Where [36] appears, read: S. cerevisiae deletion strains, locus YPR135W, strain CTF4, active compounds read low.
The mark [37] stands for this setting: S. cerevisiae deletion strains, locus YGR229C, strain SMI1, active compounds read low.
Setting [38] is: S. cerevisiae deletion strains, locus YKL190W, strain CNB1, active compounds read low.

As for `N[C@@H](CCl)C(=O)O`, the normalized growth was 0.98 under setting [1]; 1.03 under setting [2]; 0.99 under setting [3]; 0.993 under setting [4]; 1.05 under setting [5]; 1.01 under setting [6]. For the same molecule, the normalized growth is 1.03 under setting [7]; 0.996 under setting [8]; 1.01 under setting [9]; 1.02 under setting [10]; 1 under setting [11].
`CC(=O)c1cc2ccccc2oc1=O`: the normalized growth under setting [12] was 1.02; the normalized growth under setting [13] is 1.01; the normalized growth under setting [14] is 0.961; the normalized growth under setting [15] is 1.02; the normalized growth under setting [16] was 0.94; the normalized growth under setting [17] is 1.01. Also, the normalized growth under setting [18] was 0.986; the normalized growth under setting [19] is 1; the normalized growth under setting [20] is 1.03; the normalized growth under setting [21] was 0.999; the normalized growth under setting [22] is 0.999; the normalized growth under setting [23] was 0.988. The normalized growth under setting [24] is 1.05; the normalized growth under setting [25] is 1.01; the normalized growth under setting [26] is 1.08; the normalized growth under setting [27] was 1; the normalized growth under setting [28] was 1.02; the normalized growth under setting [29] was 0.993. In addition, the normalized growth is 1.02 under setting [30]; 1.01 under setting [31]; 1.01 under setting [5]; 1.07 under setting [32]; 0.99 under setting [33]; 1.05 under setting [34]. For the same molecule, the normalized growth is, setting by setting: under setting [35], 1.02; under setting [10], 1.13; under setting [11], 1.03; under setting [36], 0.984; (S. cerevisiae strains, strain wild type, active compounds read low) 1.03.
With `CC(=O)c1cc2cc(Br)ccc2oc1=O`, the normalized growth under setting [12] is 0.987; the normalized growth under setting [13] was 0.967; the normalized growth under setting [14] was 0.998; the normalized growth under setting [16] is 0.994; the normalized growth under setting [17] was 0.975; the normalized growth under setting [18] was 0.976. Also, the normalized growth runs as follows: under setting [37], 0.994; under setting [19], 0.818; under setting [20], 0.96; under setting [21], 0.97; under setting [22], 0.984; under setting [23], 0.948. In addition, the normalized growth is 0.992 under setting [38]; 0.618 (active) under setting [24]; 0.964 under setting [25]; 0.936 under setting [26]; 0.628 (active) under setting [27]; 0.999 under setting [28]. The normalized growth under setting [29] is 0.96; the normalized growth under setting [30] is 1; the normalized growth under setting [31] is 1.01; the normalized growth under setting [5] is 0.994; the normalized growth under setting [32] was 0.983; the normalized growth under setting [33] is 0.964. Further, the normalized growth is 0.97 under setting [34], 1.02 under setting [10], 0.964 under setting [11] and 0.717 under setting [36].
Consider `CC(=O)Nc1cc2ccccc2oc1=O`, for which the normalized growth under setting [12] is 1; the normalized growth under setting [13] was 1; the normalized growth under setting [14] was 0.975; the normalized growth under setting [15] was 1; the normalized growth under setting [16] was 0.986; the normalized growth under setting [17] was 1.02. For the same molecule, the normalized growth reads like this: under setting [18], 1.01; under setting [37], 0.997; under setting [19], 0.942; under setting [20], 0.988; under setting [22], 1.01; under setting [23], 0.997. In addition, the normalized growth under setting [38] is 1; the normalized growth under setting [24] was 1.06; the normalized growth under setting [25] is 1.01; the normalized growth under setting [26] is 1.01; the normalized growth under setting [27] was 1.04; the normalized growth under setting [28] is 0.997. In addition, the normalized growth by setting is: under setting [29], 1; under setting [30], 0.996; under setting [4], 1.09; under setting [5], 0.984; under setting [32], 0.998; under setting [33], 1.01. Further, the normalized growth reads like this: under setting [34], 1; under setting [35], 0.958; under setting [10], 0.969; under setting [11], 0.985; under setting [36], 0.946.
In the case of `CCCCCCCCCCCCCCCCOCC(COCC(F)(F)F)OP(=O)(O)OCO` (stereo unspecified), the normalized growth reads like this: under setting [12], 0.947; under setting [1], 1; (S. cerevisiae deletion strains, locus YCL061C, strain MRC1 (second series), active compounds read low) 0.987; under setting [2], 0.968; under setting [3], 0.995; under setting [37], 0.767 (active). For the same molecule, the normalized growth was 1.03 under setting [23]; 1.02 under setting [30]; 0.995 under setting [6]; 1 under setting [7]; 0.964 under setting [8]; 0.988 under setting [9]. The normalized growth was 0.881 (active) under setting [10] and 0.988 under setting [11].
